# Values of other authors in PubChem BioAssay AID977611.
# Among all 3,900 compounds or so, about 3,900 (100%) were called active. Cut-off not given; nearly all actives show Kd up to about 4200 µM. The set was probably picked from earlier hits. The list shows a part of the results. Where a SMILES comes first, the peptide text is derived from it. Non-standard residues stand in square brackets, D forms with d. Square brackets hold non-standard residues; d marks the D form. Residues, ends and D or L forms follow the SMILES beside them. Peptide text beside a SMILES is read from it. [ ]: non-standard residue; d: D form. Orn(CH(NH2)2) = NC(N)NCCC[C@H](N)C(=O)O; Lys(Me2) = CN(C)CCCC[C@H](N)C(=O)O
# Experiment: PubChem AID 977611
# Conditions: PDB protein-ligand complexes, literature Kd
compound,measurement,setting,value
CC(=O)[C@]1(O)CC2=C(C(=O)C3=C(C(=O)c4ccccc4C3=O)C2O)[C@@H](O[C@H]2C[C@H](N)[C@H](O)[C@H](C)O2)C1 (some centres undefined),Kd,"protein: Chitinase A, PDB entry 3arq",0.4 µM (active)
CCC/C=C/CCO[C@H]1O[C@H](CO)[C@@H](O)[C@H](O)[C@@H]1O,Kd,"protein: Protein FimH, PDB entry 4lov",0.0171 µM (active)
C[C@H](CCCCN(C)C)NC(=O)[C@@H](N)CCCNC(N)N,Kd,"protein: Tumor suppressor p53-binding protein 1, PDB entry 2ig0",19.7 µM (active)
CC(=O)NCCCC[C@H](N)C(=O)O,Kd,"protein: Chromatin structure-remodeling complex protein Rsc4(36340), PDB entry 2r0y",1000 µM (active)
N[C@@H](CCS)C(=O)O,Kd,"protein: Betaine-Homocysteine S-Methyltransferase from Homo sapiens, PDB entry 4m3p",4 µM (active)
CN(C)CCCC[C@H](N)C(=O)O,Kd,"protein: Tumor suppressor p53-binding protein 1 tandem tudor domain, PDB entry 3lgl",0.9 µM (active)
CC(C)[C@H](N)C(=O)N[C@@H](Cc1ccc(O)cc1)C(=O)N[C@@H](Cc1c[nH]c2ccccc12)C(=O)N[C@@H](Cc1ccccc1)C(=O)O (H-VYWF-OH),Kd,"protein: Protease degS, PDB entry 2r3y",3.2 µM (active)
CC(C)C[C@H](NC(=O)[C@H](C)NC(=O)[C@H](Cc1c[nH]c2ccccc12)NC(=O)[C@H](Cc1ccc(O)cc1)NC(=O)[C@H](CCC(=O)O)NC(=O)[C@H](C)NC(=O)[C@H](Cc1ccccc1)NC(=O)[C@H](CO)NC(=O)[C@@H](N)[C@@H](C)O)C(=O)N[C@@H](CC(C)C)C(=O)N[C@@H](CO)C(=O)O,Kd,"protein: human MDM2, PDB entry 3lnz",0.00049 µM (active)
CC(C)C[C@H](NC(=O)[C@H](CC(C)C)NC(=O)[C@H](CC(N)=O)NC(=O)[C@H](Cc1c[nH]c2ccccc12)NC(=O)[C@H](Cc1ccc(O)cc1)NC(=O)[C@H](CCC(=O)O)NC(=O)[C@H](C)NC(=O)[C@H](Cc1ccccc1)NC(=O)[C@H](CO)NC(=O)[C@@H](N)[C@@H](C)O)C(=O)N[C@H](C=O)CO (H-TSFAEYWNLLS-aldehyde),Kd,"protein: E3 ubiquitin-protein ligase Mdm2, PDB entry 3eqs",0.0033 µM (active)
C[C@H](N)C(=O)N[C@@H](CCCNC(N)N)C(=O)N[C@H](C(=O)N[C@@H](C)C(=O)O)[C@@H](C)O (H-A[Orn(CH(NH2)2)]TA-OH),Kd,"protein: WD-repeat protein 5(WDR523), PDB entry 2h9p",192 µM (active)
C[C@H](N)C(=O)N[C@@H](CCCNC(N)N)C(=O)N[C@H](C(=O)O)[C@@H](C)O,Kd,"protein: ING4, PDB entry 2vnf",3 µM (active)
C[C@H](N)C(=O)N[C@@H](CCCNC(N)N)C(=O)N[C@H](C(=O)N[C@@H](CCCCN)C(=O)N[C@@H](C)C(=O)O)[C@@H](C)O (H-A[Orn(CH(NH2)2)]TKA-OH),Kd,"protein: Baculoviral IAP repeat-containing protein 5, human Survivin, PDB entry 3uef",21 µM (active)
C[C@H](NC(=O)CNC(=O)[C@@H](N)CS)C(=O)N[C@@H](CCCNC(N)N)C(=O)O (H-CGA[Orn(CH(NH2)2)]-OH),Kd,"protein: ?-chain of Hepatocyte growth factor-like protein, PDB entry 2asu",0.001 µM (active)
C[C@@H](O)[C@H](NC(=O)CNC(=O)[C@@H](N)CCCNC(N)N)C(=O)O,Kd,"protein: Proto-oncogene tyrosine-protein kinase Src, PDB entry 4hxj",74.3 µM (active)
OC[C@H]1CN[C@@H](O)[C@@H](O)[C@@H]1O,Kd,"protein: MANNOSYL-OLIGOSACCHARIDE 1,2-ALPHA-MANNOSIDASE, PDB entry 4ayr",0.099 µM (active)
C[C@H]1NC(=NCCC[C@H](N)C(=O)O)N[C@H]1O,Kd,"protein: Advanced glycosylation end product-specific receptor V domain, PDB entry 2mov",0.04 µM (active)
C[C@H](NC(=O)[C@H](CCCCN)NC(=O)[C@H](CCCCN)NC(=O)[C@H](CCCCN)NC(=O)[C@@H](NC(=O)[C@H](CO)NC(=O)CNC(=O)[C@H](CCCCN)NC(=O)[C@@H]1CCCN1C(=O)[C@H](CCC(=O)O)NC(=O)[C@@H]1CCCN1C(=O)[C@H](CCC(=O)O)NC(=O)[C@H](CCCCN)NC(=O)[C@H](CCCNC(N)N)NC(=O)[C@H](CCCCN)NC(=O)[C@H](C)NC(=O)[C@@H](N)CO)[C@@H](C)O)C(=O)N[C@@H](CCCCN)C(=O)N[C@H](C(=O)O)[C@@H](C)O (H-SAK[Orn(CH(NH2)2)]KEPEPKGSTKKKAKT-OH),Kd,"protein: Importin subunit alpha-2, PDB entry 3uvu",0.042 µM (active)
H-AGGPTIEEVD-OH,Kd,"protein: Protein UNC-45, PDB entry 4i2w",121 µM (active)
C[C@H](N)C(=O)N1CCC[C@H]1C(=O)N1CCC[C@H]1C(=O)NCC(=O)N[C@H](C(=O)N[C@@H](C)C(=O)N[C@@H](CCCNC(N)N)C(=O)N[C@@H](CCCNC(N)N)C(=O)N[C@@H](CCCCN)C(=O)N[C@@H](CCCNC(N)N)C(=O)N[C@@H](CCCCN)C(=O)N[C@@H](C)C(=O)N[C@@H](CC(=O)O)C(=O)N[C@@H](CO)C(=O)O)[C@@H](C)O (H-APPGTA[Orn(CH(NH2)2)][Orn(CH(NH2)2)]K[Orn(CH(NH2)2)]KADS-OH),Kd,"protein: Signal recognition particle 43 kDa protein, chloroplast, PDB entry 2hug",1.06 µM (active)
C[C@H](N)C(=O)N[C@@H](C)C(=O)N[C@@H](CCCCN(C)C)C(=O)N[C@@H](CO)C(=O)N[C@H](C(=O)NCC(=O)NCC(=O)O)[C@@H](C)O (H-AA[Lys(Me2)]STGG-OH),Kd,"protein: Euchromatic histone-lysine N-methyltransferase 1(Glp), PDB entry 3b95",7 µM (active)
H-DPGEGPST-OH,Kd,"protein: Ubiquitin carboxyl-terminal hydrolase 7(USP7), PDB entry 1yy6",0.86 µM (active)
C[C@H](NC(=O)[C@@H](NC(=O)CNC(=O)[C@@H]1CCCN1C(=O)[C@@H]1CCCN1C(=O)[C@H](C)NC(=O)[C@H](CCCCN)NC(=O)[C@@H](N)CCC(N)=O)[C@@H](C)O)C(=O)N[C@@H](CCCNC(N)N)C(=O)N[C@@H](CCCNC(N)N)C(=O)N[C@@H](CCCCN)C(=O)N[C@@H](CCCNC(N)N)C(=O)N[C@@H](CCCCN)C(=O)O (H-QKAPPGTA[Orn(CH(NH2)2)][Orn(CH(NH2)2)]K[Orn(CH(NH2)2)]K-OH),Kd,"protein: A. thaliana cpSRP43 Delta CD3, PDB entry 3ui2",0.43 µM (active)
C[C@H](N)C(=O)N[C@@H](CCCNC(N)N)C(=O)N[C@H](C(=O)N[C@@H](CCCCN(C)C)C(=O)N[C@@H](CCC(N)=O)C(=O)N[C@H](C(=O)N[C@@H](C)C(=O)N[C@@H](CCCNC(N)N)C(=O)N[C@@H](CCCCN(C)C)C(=O)N[C@@H](CO)C(=O)N[C@H](C(=O)NCC(=O)NCC(=O)N[C@@H](CCCCN)C(=O)N[C@@H](C)C(=O)N1CCC[C@H]1C(=O)NCC(=O)NCC(=O)O)[C@@H](C)O)[C@@H](C)O)[C@@H](C)O,Kd,"protein: heterochromatin protein 1 (HP1), PDB entry 1guw",1.9 µM (active)
CC(C)[C@H](NC(=O)[C@@H]1CCCN1C(=O)[C@@H](N)Cc1ccc(O)cc1)C(=O)N[C@@H](CCCCN)C(=O)N[C@@H](CCCCN)C(=O)N[C@@H](CCCCN)C(=O)N[C@@H](C)C(=O)N[C@@H](CCCNC(N)N)C(=O)N[C@@H](CCCCN(C)C)C(=O)N[C@@H](CO)C(=O)N[C@@H](C)C(=O)NCC(=O)O (H-YPVKKKA[Orn(CH(NH2)2)][Lys(Me2)]SAG-OH),Kd,"protein: Human Chromobox Homolog 3 (CBX3), PDB entry 3tzd",52 µM (active)
